# Source: PMC7862700, “An all-to-all approach to the identification of sequence-specific readers for epigenetic DNA modifications on cytosine”
# Tests used:
# Assay in all cases: DAPPL (digital affinity profiling via proximity ligation, sequencing); 10 mM Tris-HCl pH 7.5, 50 mM NaCl, 1 mM DTT, 4% glycerol, room temperature, 30 min; GST-TFs on glutathione beads, 16-mer random dsDNA library, 0.1% formaldehyde crosslink after washing; high values mean tight binding
# [1] = biological target: T1, ELK1 (Homo sapiens, UniProt P19419 1-428); conditions: protein: recombinant; tags: N-terminal GST; dsDNA, one strand shown
# T1 sequence: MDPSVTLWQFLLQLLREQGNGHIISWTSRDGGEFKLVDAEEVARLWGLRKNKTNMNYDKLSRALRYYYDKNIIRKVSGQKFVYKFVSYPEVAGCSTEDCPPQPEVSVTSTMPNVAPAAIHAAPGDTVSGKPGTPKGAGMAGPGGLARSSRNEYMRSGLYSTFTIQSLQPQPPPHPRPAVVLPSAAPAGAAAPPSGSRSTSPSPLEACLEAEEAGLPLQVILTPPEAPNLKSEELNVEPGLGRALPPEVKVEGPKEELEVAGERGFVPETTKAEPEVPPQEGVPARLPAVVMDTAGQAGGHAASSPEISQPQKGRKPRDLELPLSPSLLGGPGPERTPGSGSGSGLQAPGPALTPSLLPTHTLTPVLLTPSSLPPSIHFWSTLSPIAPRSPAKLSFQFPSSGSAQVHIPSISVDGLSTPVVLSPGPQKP
# Procedure, shortened: (§1)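 After expression in yeast as GST fusions, human transcription factors were bound to glutathione beads, DNA-barcoded and mixed with a tag-only sample. The pools were incubated with 200 nmole of a 16-mer random double-stranded DNA library in Tris/NaCl/DTT/glycerol buffer (30 min, room temperature), washed and crosslinked with 0.1% formaldehyde. Proximity ligation with BsaI/T4 ligase ran for 1 h at 37 °C, before PCR amplification and sequencing on an Illumina NextSeq500. Binding signal is a hexamer's read frequency for a factor divided by its frequency for the tag-only sample.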
# [2] = biological target: T2, ERG (Homo sapiens, UniProt P11308 1-479); conditions: protein: recombinant; tags: N-terminal GST; dsDNA, one strand shown
# T2 sequence: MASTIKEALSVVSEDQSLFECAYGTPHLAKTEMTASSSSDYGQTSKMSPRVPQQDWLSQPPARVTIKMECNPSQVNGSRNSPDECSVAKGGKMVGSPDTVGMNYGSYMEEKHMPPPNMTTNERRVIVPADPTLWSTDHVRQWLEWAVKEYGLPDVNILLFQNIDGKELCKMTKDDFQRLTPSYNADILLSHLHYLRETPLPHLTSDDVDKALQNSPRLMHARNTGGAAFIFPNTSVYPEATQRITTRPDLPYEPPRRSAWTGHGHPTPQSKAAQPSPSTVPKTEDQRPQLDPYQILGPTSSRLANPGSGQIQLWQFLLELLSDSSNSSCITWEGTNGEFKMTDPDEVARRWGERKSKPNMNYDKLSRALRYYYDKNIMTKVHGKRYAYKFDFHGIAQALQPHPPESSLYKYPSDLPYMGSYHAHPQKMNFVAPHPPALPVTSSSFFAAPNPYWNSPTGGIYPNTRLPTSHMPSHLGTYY
# Procedure, shortened: as §1
# [3] = biological target: SPI1 (Homo sapiens, UniProt P17947 1-270); conditions: protein: recombinant; tags: N-terminal GST; dsDNA, one strand shown
# Procedure, shortened: as §1
# [4] = biological target: HSF1 (Homo sapiens, UniProt Q00613 1-529); conditions: protein: recombinant; tags: N-terminal GST; chain copies: 3; dsDNA, one strand shown
# Procedure, shortened: as §1
# [5] = biological target: T3, SPIC (Homo sapiens, UniProt Q8N5J4 1-248); conditions: protein: recombinant; tags: N-terminal GST; dsDNA, one strand shown
# T3 sequence: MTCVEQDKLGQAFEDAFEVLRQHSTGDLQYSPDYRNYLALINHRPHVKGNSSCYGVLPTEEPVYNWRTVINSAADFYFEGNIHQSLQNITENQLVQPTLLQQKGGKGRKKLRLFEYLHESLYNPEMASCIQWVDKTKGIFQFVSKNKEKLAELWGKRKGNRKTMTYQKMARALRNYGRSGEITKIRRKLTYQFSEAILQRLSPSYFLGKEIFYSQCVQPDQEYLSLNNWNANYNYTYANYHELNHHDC
# Procedure, shortened: as §1
# [6] = biological target: T4, ELK4 (Homo sapiens, UniProt P28324-2 1-405); conditions: protein: recombinant; tags: N-terminal GST; dsDNA, one strand shown
# T4 sequence: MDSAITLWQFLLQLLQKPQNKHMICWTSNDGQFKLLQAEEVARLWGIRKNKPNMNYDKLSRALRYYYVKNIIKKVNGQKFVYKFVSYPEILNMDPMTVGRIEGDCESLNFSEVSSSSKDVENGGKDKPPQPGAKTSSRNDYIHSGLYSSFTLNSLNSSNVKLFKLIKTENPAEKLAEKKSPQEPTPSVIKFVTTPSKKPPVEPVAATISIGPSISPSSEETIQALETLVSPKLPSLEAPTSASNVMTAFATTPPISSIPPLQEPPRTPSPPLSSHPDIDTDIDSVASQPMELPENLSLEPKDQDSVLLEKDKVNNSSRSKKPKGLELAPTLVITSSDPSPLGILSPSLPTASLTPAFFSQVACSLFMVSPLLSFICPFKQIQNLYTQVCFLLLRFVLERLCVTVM
# Procedure, shortened: as §1
# [7] = biological target: T5, ETV2 (Homo sapiens, UniProt O00321 1-342); conditions: protein: recombinant; tags: N-terminal GST; dsDNA, one strand shown
# T5 sequence: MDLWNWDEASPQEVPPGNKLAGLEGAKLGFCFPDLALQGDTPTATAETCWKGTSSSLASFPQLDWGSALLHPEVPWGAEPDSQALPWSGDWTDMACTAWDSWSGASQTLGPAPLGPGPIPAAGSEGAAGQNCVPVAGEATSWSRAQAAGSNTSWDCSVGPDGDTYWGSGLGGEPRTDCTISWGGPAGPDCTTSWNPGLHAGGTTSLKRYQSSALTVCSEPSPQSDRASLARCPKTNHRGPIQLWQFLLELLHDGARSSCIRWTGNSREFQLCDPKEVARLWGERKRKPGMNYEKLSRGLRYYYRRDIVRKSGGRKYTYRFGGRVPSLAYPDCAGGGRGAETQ
# Procedure, shortened: as §1
# [8] = biological target: CRX (Homo sapiens, UniProt O43186 1-299); conditions: protein: recombinant; tags: N-terminal GST; dsDNA, one strand shown
# Procedure, shortened: as §1
# [9] = biological target: T6, ERF (Homo sapiens, UniProt P50548 1-548); conditions: protein: recombinant; tags: N-terminal GST; dsDNA, one strand shown
# T6 sequence: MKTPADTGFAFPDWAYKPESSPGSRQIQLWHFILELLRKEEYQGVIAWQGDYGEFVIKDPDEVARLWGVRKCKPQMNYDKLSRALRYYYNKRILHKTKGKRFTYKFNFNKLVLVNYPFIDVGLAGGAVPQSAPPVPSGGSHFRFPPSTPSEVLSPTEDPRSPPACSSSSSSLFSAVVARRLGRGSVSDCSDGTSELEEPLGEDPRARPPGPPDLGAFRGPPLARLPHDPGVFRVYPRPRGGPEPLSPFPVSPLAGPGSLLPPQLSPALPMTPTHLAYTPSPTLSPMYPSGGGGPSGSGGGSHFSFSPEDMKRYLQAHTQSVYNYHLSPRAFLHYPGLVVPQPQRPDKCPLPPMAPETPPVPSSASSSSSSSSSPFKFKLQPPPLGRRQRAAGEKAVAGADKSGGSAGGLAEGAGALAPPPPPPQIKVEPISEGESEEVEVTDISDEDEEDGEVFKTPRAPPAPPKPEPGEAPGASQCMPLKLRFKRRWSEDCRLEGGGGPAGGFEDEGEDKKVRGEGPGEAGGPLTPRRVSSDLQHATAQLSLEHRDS
# Procedure, shortened: as §1
# [10] = biological target: T7, ETV3L (Homo sapiens, UniProt Q6ZN32 1-361); conditions: protein: recombinant; tags: N-terminal GST; dsDNA, one strand shown
# T7 sequence: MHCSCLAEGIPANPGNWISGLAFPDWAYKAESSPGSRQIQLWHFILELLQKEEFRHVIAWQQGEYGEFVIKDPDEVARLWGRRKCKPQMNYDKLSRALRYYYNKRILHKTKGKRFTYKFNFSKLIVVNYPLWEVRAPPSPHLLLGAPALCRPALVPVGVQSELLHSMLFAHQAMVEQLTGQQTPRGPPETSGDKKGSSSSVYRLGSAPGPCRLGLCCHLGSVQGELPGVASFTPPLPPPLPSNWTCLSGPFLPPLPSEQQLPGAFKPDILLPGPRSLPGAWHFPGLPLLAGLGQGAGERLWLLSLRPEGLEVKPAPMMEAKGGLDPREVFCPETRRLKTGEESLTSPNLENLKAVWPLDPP
# Procedure, shortened: as §1
# [11] = biological target: T8, ELF5 (Homo sapiens, UniProt Q9UKW6-2 1-255); conditions: protein: recombinant; tags: N-terminal GST; dsDNA, one strand shown
# T8 sequence: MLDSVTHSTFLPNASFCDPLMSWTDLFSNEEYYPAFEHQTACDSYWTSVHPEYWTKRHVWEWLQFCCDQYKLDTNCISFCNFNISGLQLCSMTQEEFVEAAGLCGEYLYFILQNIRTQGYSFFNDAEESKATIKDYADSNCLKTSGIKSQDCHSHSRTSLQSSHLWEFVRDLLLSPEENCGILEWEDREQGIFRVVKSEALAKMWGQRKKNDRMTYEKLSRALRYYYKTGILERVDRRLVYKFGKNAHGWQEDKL
# Procedure, shortened: as §1
# [12] = biological target: T9, ETV3 (Homo sapiens, UniProt P41162-2 1-143); conditions: protein: recombinant; tags: N-terminal GST; dsDNA, one strand shown
# T9 sequence: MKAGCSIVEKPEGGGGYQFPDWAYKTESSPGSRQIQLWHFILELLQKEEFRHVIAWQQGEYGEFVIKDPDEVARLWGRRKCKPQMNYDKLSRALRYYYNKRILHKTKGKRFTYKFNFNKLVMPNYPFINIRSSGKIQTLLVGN
# Procedure, shortened: as §1
# [13] = biological target: ETV6 (Homo sapiens, UniProt P41212 1-452); conditions: protein: recombinant; tags: N-terminal GST; dsDNA, one strand shown
# Procedure, shortened: as §1
# Chain of HSF1 (Q00613 whole entry): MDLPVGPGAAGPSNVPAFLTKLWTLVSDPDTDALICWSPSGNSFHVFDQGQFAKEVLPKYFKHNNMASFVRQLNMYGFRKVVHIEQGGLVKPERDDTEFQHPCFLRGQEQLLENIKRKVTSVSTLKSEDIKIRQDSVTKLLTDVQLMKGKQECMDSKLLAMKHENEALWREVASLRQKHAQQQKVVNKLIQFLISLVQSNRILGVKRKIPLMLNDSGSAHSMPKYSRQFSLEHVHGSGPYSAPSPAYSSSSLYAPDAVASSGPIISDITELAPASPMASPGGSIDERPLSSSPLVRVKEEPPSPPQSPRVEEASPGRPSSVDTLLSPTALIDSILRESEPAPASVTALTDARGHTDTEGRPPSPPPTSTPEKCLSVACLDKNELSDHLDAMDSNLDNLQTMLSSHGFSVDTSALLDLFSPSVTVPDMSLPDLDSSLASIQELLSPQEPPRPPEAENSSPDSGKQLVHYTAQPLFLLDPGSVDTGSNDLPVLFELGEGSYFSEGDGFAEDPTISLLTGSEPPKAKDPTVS
# Chain of CRX (O43186 whole entry): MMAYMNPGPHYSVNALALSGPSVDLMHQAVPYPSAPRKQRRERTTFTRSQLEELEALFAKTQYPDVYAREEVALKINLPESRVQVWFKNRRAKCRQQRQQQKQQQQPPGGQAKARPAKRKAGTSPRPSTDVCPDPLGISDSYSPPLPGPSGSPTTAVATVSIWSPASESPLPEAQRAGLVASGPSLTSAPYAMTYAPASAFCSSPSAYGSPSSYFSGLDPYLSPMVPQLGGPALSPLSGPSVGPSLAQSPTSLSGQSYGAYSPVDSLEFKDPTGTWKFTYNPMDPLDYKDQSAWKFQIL
# Chain of ETV6 (P41212 whole entry): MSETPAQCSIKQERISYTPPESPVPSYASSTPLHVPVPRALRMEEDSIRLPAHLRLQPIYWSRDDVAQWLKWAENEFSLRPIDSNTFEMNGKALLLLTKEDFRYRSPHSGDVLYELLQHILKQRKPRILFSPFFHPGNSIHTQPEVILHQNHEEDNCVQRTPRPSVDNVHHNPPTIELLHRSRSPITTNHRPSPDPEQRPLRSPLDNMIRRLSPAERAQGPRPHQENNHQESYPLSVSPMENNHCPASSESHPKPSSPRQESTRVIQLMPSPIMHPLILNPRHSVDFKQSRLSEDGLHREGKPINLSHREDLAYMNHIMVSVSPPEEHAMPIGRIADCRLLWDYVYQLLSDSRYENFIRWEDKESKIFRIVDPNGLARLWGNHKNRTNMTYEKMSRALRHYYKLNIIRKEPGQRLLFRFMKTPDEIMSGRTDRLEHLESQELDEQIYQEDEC
Sequence,binding signal [1],binding signal [2],binding signal [3],binding signal [4],binding signal [5],binding signal [6],binding signal [7],binding signal [8],binding signal [9],binding signal [10],binding signal [11],binding signal [12],binding signal [13]
AGTATA,"1.05 fold enrichment (6-mer frequency, TF over GST control)","1 fold enrichment (6-mer frequency, TF over GST control)","1.04 fold enrichment (6-mer frequency, TF over GST control)","1.01 fold enrichment (6-mer frequency, TF over GST control)","1.07 fold enrichment (6-mer frequency, TF over GST control)","1.03 fold enrichment (6-mer frequency, TF over GST control)","1.06 fold enrichment (6-mer frequency, TF over GST control)","1.07 fold enrichment (6-mer frequency, TF over GST control)","1.01 fold enrichment (6-mer frequency, TF over GST control)","1.02 fold enrichment (6-mer frequency, TF over GST control)","1.03 fold enrichment (6-mer frequency, TF over GST control)","1 fold enrichment (6-mer frequency, TF over GST control)","1.06 fold enrichment (6-mer frequency, TF over GST control)"
GAAGGT,–,–,–,"1.14 fold enrichment (6-mer frequency, TF over GST control)",–,–,–,–,–,–,–,–,–
